Screen size: about 11,000 compounds; about 310 (2.8%) were called active. No stated cut-off is given here; in the data, active means activity change below about -85%; inactive means the rest. Only a selection was taken, and actives are over-represented in it overall.

This experiment relates to intestinal alkaline phosphatase [Mus musculus]. As to the kind of experiment: activators of mouse IAP, confirmation, biochemical, luminescence, single concentration (AID 434970). The note with it: purified mouse IAP, CDP-Star luminescence, 30 min, at 10 µM; activation factor: measured here: IAP activation factor, stronger effect = higher value; activity change, negative = activation: stronger effect = lower value.
Take `Cc1ccc(OCCCC(=O)Nc2nncs2)cc1`: the activation factor came to 1 and the activity change, negative = activation was -0.3% (inactive).

For `O=C(Nc1ccc(F)cc1F)Nc1csc2ccccc12`, the activation factor is 1.77 and the activity change, negative = activation was -77.3% (inactive).

With `O=C(c1cccs1)n1nc(-c2ccccc2)nc1NCc1ccco1`, the activation factor is 0.857 and the activity change, negative = activation is 14.4% (inactive).

`COc1cccc(-c2csc(N3CCN(C(=O)Nc4ccc(F)cc4)CC3)n2)c1`: the activation factor amounted to 1.33 and the activity change, negative = activation was -32.7% (inactive).

As to `CCSc1cc(C2C(C(=O)OC)=C(C)NC3=C2C(=O)CCC3)c(C)o1` (stereo not drawn), the activation factor was 0.954 and the activity change, negative = activation was 4.65% (inactive).

Consider `COC(=O)C1=C(C)NC2=C(C(=O)C(C(=O)OC)C(c3ccc(OC)cc3)C2)C1c1ccccn1` (stereo not drawn), for which the activation factor was 1.07 and the activity change, negative = activation is -6.6% (inactive).

As for `O=C(O)[C@H]1CC=C[C@H]2CCN(Cc3ccc(Cl)c(Cl)c3)C(=O)[C@@H]12`, the activation factor was 1.05 and the activity change, negative = activation is -5.25% (inactive).

In the case of `Cc1ccc(C)c(N(C(=O)CCC(=O)Nc2cc(C)on2)C(C(=O)NC2CCCC2)c2ccco2)c1` (stereo not drawn), the activation factor worked out at 0.998 and the activity change, negative = activation was 0.2% (inactive).

Take `COCCOC(=O)c1c(C)n(C)c2ccc(OC(=O)C3CC3)cc12`: the activation factor was 1.07 and the activity change, negative = activation was -7.45% (inactive).

Consider `Cc1oc(-c2ccc(Cl)cc2)nc1CN1CCC(C(=O)NCc2cccs2)CC1`, for which the activation factor is 1.19 and the activity change, negative = activation was -19.5% (inactive).

Regarding `CC(=O)NCC(=O)N(c1c(C)n(C)n(-c2ccccc2)c1=O)C1(C(=O)NC2CCCC2)CCCCC1`, the activation factor was 0.98 and the activity change, negative = activation was 2.05% (inactive).

With `FC(F)Sc1ccc(NC(=S)NC(c2ccccc2)c2ccccc2)cc1`, the activation factor turned out to be 3.77 and the activity change, negative = activation was -277% (active).

For the compound `S=C(NCc1cccc(Cl)c1)NC1CCCCC1`, the activation factor is 1.14 and the activity change, negative = activation is -14.3% (inactive).

Regarding `CC[C@]12c3[nH]c4ccc(Cl)cc4c3CCN1C(=O)[C@@H](CC(=O)NC(C)(C)C)C[C@@H]2C(=O)N1CCN(C(=O)c2ccco2)CC1`, the activation factor was 1.14 and the activity change, negative = activation is -13.7% (inactive).

Turning to `CCn1c(=O)c(C(=O)NCCN2CCCCC2)c(O)c2ccccc21`, the activation factor came to 0.851 and the activity change, negative = activation is 14.8% (inactive).

As for `COc1ccc2[nH]c3c(c2c1)CCN1C(=O)C(CC(=O)NCCN2CCOCC2)C[C@H](C(=O)N2CCOCC2)[C@@]31CCC1CCCC1` (stereo partly drawn), the activation factor is 1.04 and the activity change, negative = activation is -4.1% (inactive).

Regarding `C#CCOCCOCCOCCNc1nc(N2CCOCC2)nc(N2CCN(C(=O)CCCCCCCCCCNC(=O)[C@H]([C@@H](C)CC)n3cc(CCCCN=C(N)N)nn3)CC2)n1`, the activation factor was 2.37 and the activity change, negative = activation was -137% (active).

In the case of `COc1ccc2[nH]c(=O)c(CN(C(C)=O)c3cccc(C)c3)cc2c1`, the activation factor stood at 0.991 and the activity change, negative = activation is 0.9% (inactive).

For the compound `CCN(c1ccccc1)S(=O)(=O)c1ccc(NCC2COc3ccccc3O2)nc1` (stereo not drawn), the activation factor was determined as 1.29 and the activity change, negative = activation was -28.6% (inactive).

As to `CCN(CC)c1ccc(S(=O)(=O)N2CCOCC2)cc1NC(=O)Nc1ccccc1`, the activation factor was 2.53 and the activity change, negative = activation is -153% (active).

For `Cc1ccccc1C(=O)/C=C1\NC(=O)CS1`, the activation factor was found to be 1.05 and the activity change, negative = activation is -5.35% (inactive).

As to `Cc1ccc(-c2cc(-c3ccccc3)c3c(N)c(S(C)(=O)=O)sc3n2)cc1`, the activation factor was determined as 0.966 and the activity change, negative = activation was 3.45% (inactive).

For `Cc1ccc(NC(=O)C2CCN(C(=O)NC3CCCCC3)CC2)cc1Cl`, the activation factor stood at 1.21 and the activity change, negative = activation is -20.9% (inactive).

Consider `O=C1Nc2ccccc2C(O)(C(=O)NC2CC2)N1c1ccc(Cl)c(Cl)c1` (stereo not drawn), for which the activation factor came to 0.911 and the activity change, negative = activation is 8.85% (inactive).

With `O=C(NC1CCN(Cc2ccc(Cl)cc2)CC1)c1cn(-c2ccccc2)nc1-c1cccnc1`, the activation factor was 1.6 and the activity change, negative = activation is -60.3% (inactive).

For the compound `N#Cc1nc(-c2ccc(Cl)cc2)oc1NCc1ccco1`, the activation factor came out at 0.952 and the activity change, negative = activation is 4.8% (inactive).

`COc1ccccc1NS(=O)(=O)c1cccc(NC(=O)Nc2ccc(Cl)cc2)c1`: the activation factor was found to be 1.92 and the activity change, negative = activation was -92.2% (active).

For the compound `CCc1cccc(CC)c1NC(=O)CN1C2CCCC1CC(NC(=O)Nc1cccc(OC)c1)C2` (stereo not drawn), the activation factor stood at 2.36 and the activity change, negative = activation was -136% (active).

On to `COc1ccc2[nH]c3c(c2c1)CCN1C(=O)C(CC(=O)NCc2cccc(C(F)(F)F)c2)C[C@H](C(=O)N2CCOCC2)[C@@]31C` (stereo partly drawn), for which the activation factor is 1.08 and the activity change, negative = activation is -8.45% (inactive).
